Experimental data published in PubChem BioAssay AID1347076 (National Center for Advancing Translational Sciences (NCATS), 2019).
The whole screen tested about 400,000 compounds, of which about 13,000 (3.2%) were called active. About 18% were inconclusive and are not listed. Calls come from the whole dose curve; as a rule, active = well fitted cell-killing curve with a large enough effect; inconclusive = small, poorly fitted or top-dose-only effect, or effect the other way; inactive = flat fitted curve, though single readings scatter. The list comes from a sample in which actives are over-represented; it also holds similar structures and randomly drawn compounds.

Assay: qHTS assay for MDR1-selective chemotherapeutics: Primary screen using the drug-selected MDR subline cells KB-V1; note: nearly all actives have a fitted effect of over 60% in size
Details: KB-V1 MDR cells viability, CellTiter-Glo, 72 h; series mostly up to 46.1 µM; activity change, negative = cytotoxicity: at the top concentration
How it was run: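 KB-V1 cells (P-gp-expressing MDR subline of KB-3-1) in phenol-red-free DMEM with 10% FBS were exposed to library compounds over a concentration series for 72 h at 37 degrees C. Viability read by CellTiter-Glo luminescence; concentration-effect curves fitted after normalization.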
% is set by controls: 0 for no effect and ±100 for the full control effect; potency is the fitted concentration of half-maximal effect.

SMILES	activity change, negative = cytotoxicity	Potency
Nc1cccc(-c2cncc(N3CCN(Cc4ccccn4)CC3)n2)c1	6.36% (inactive)	–
O=C(c1ccc(Cn2cc([N+](=O)[O-])cn2)o1)N1CCCC1	-1.32% (inactive)	–
CC1(C(=O)Nc2cccc3cccnc23)CCN1C(=O)CCC1CCCC1 (stereo unspecified)	3.6% (inactive)	–
CCCCNC(=O)c1nc(C2CCN(S(=O)(=O)c3ccc(F)c(F)c3)CC2)oc1-c1cccc(C(F)(F)F)c1	-6.49% (inactive)	–
COc1ccc(Cn2c(=O)sc3ccccc32)cc1OC	–	2.59 µM (active)
CCc1cc2c(N3CCN(c4nnc(CC)s4)CC3)ncnc2s1	–	3.66 µM (active)
CCn1cc2nc(SCc3cccc(F)c3)n(CCc3ccccc3)c(=O)c2n1	-1.77% (inactive)	–
Cc1ccc(C(=O)NNC(=O)OC(C)(C)C)c(Cl)c1	15.5% (inactive)	–
Cc1cccc(N(CC(=O)N2CCCC2)S(C)(=O)=O)c1C	-10.2% (inactive)	–
COc1cccc(N(CC(=O)NC2CCCC2)C(=O)Cn2nnc(-c3ccc(C)cc3)n2)c1	-0.0355% (inactive)	–
COc1ccc(N(CC(=O)NCCc2ccc(Cl)cc2)S(=O)(=O)c2c(C)nn(C)c2C)cc1	-2.24% (inactive)	–
CCCCc1nc2ccccc2c(NC(=O)CN2CCN(C)CC2)c1CCC	–	8.2 µM (active)
C[C@@H]1CN([C@@H](C)CO)C(=O)CCCn2cc(nn2)CO[C@H]1CN(C)S(=O)(=O)c1ccc(-n2cccn2)cc1	9.14% (inactive)	–
Cc1cccc(-n2ccnc2SCC(=O)Nc2cccc3ccccc23)c1C	17% (inactive)	–
COc1cccc(CNC(=O)c2ccc3c(Cl)c4c(nc3c2)CCCC4)c1	-11.6% (inactive)	–
Cc1ccc(NC(=O)c2cc3cc(C)ccc3n2C)cc1	0% (inactive)	–
COc1ccc(C2CC(c3cccs3)=NN2C(=O)CCC(=O)O)cc1OC (stereo unspecified)	13.5% (inactive)	–
COc1cc(OC)cc(C(=O)Nc2cc3nn(-c4ccccc4)nc3cc2Cl)c1	-16.8% (inactive)	–
Brc1ccc2ncnc(NCc3cccnc3)c2c1	3.72% (inactive)	–
O=C(CNS(=O)(=O)c1cccs1)N1CCN(c2ccccc2Cl)CC1	-4.89% (inactive)	–
COc1ccc(CN2C(=O)C(CC(=O)NC3CCCCC3)CC(C(=O)N3CCOCC3)=C2C)cc1 (stereo unspecified)	-2.91% (inactive)	–
O=C(NCc1ccccn1)[C@@H]1CCCN1C(=O)[C@@H]1CCCN1C(=O)c1ccccc1	-11.2% (inactive)	–

SMILES	activity change, negative = cytotoxicity	Potency
O=S(=O)(c1ccc2c(c1)OCCO2)N1CCc2ccccc21	0% (inactive)	–
COc1ccc(NC(=O)C2(C)Cc3c(-c4cccc(NC(C)=O)c4)ccnc3O2)cc1 (stereo unspecified)	0% (inactive)	–
CC(=O)NC(c1ccccc1)c1nc(-c2cccc(C(C)C)c2)cs1 (stereo unspecified)	-17.7% (inactive)	–
COc1ccc(-c2cc(NC(C)=O)c3ncc(-c4cc(OC)c(OC)c(OC)c4)n3c2)cn1	–	13 µM (active)
CCOc1ccc(-c2n[nH]c(=S)n2/N=C/c2cc3c(cc2[N+](=O)[O-])OCO3)cc1	-20.5% (inactive)	–
CCN1C(=O)[C@H]2[C@@H](c3ccc(C(F)(F)F)cc3)N[C@]3(CCCN(Cc4ccc(Br)cc4)C3=O)[C@H]2C1=O	-9.24% (inactive)	–
O=C(NCc1ccc(F)cc1F)[C@@H]1CCCN1C(=O)[C@@H]1CCCN1C(=O)c1cccc(Cl)c1	-5.66% (inactive)	–
O=C(CNC(=O)c1ccccc1)Oc1ccc([N+](=O)[O-])cc1	18.4% (inactive)	–
COc1ccc(CCNc2nc(C)cc(C)n2)cc1OC	6.88% (inactive)	–
Cc1cccc(Cn2c(CN3CCC(C(=O)NCc4ccccc4Cl)CC3)cc3ccccc32)c1	4.63% (inactive)	–
COc1ccccc1CC(=O)Nc1ccc([N+](=O)[O-])cc1OC	–	16.4 µM (active)
COc1cccc(C(O)c2nc(-c3ccc(C)c(C)c3)cs2)c1 (stereo unspecified)	-4.18% (inactive)	–
CC1(C(=O)NS(=O)(=O)c2ccc3ccccc3c2)CCN1C(=O)C1(c2ccc(Cl)cc2)CCC1 (stereo unspecified)	9.41% (inactive)	–
O=C(CN1C(=O)NC(Cc2ccccc2)(Cc2ccccc2)C1=O)NCC1CCCCC1	–	20.6 µM (active)
Cc1ccc(-c2nc(=N)sn2Cc2ccccc2)cc1	-15.3% (inactive)	–
CC(=O)c1c(C)oc2ccc(NS(=O)(=O)c3ccc(C(=O)O)cc3)cc12	12.6% (inactive)	–
O=C(CN1CCN(c2nc(-c3ccccc3)cs2)CC1)NCc1ccc2c(c1)OCO2	-8.12% (inactive)	–
Cc1nnc(OCC(=O)NCCC2=CCCCC2)c2ccccc12	3.11% (inactive)	–
Cc1cc(C(=O)CCC(=O)NNC(=O)c2ccccc2O)c(C)s1	-7.24% (inactive)	–
CC1(C)N=C(SCc2ccccc2Cl)c2ccccc2N1	12.4% (inactive)	–
CCc1nc2ccc(C(=O)Nc3cccc(OC)c3)cn2c1N(CCC(C)C)CCN(C)C	3.09% (inactive)	–
CC1(C(=O)NCc2ccc3c(c2)OCO3)CCN1C(=O)Cc1cccc2ccccc12 (stereo unspecified)	2.6% (inactive)	–

SMILES	activity change, negative = cytotoxicity	Potency
CC(=O)OC[C@@H]1CN(Cc2ccccc2)C[C@H](n2cnc3c(NCc4ccco4)ncnc32)O1	1.69% (inactive)	–
O=C(Nc1cc(F)ccc1F)c1ccc2c(=O)n3c(nc2c1)CCC3	1.07% (inactive)	–
CCCN(CCC)CCNC(=O)c1cc2c(C)nc3ccccc3c2o1	–	14.1 µM (active)
N#CC1=C(SCc2ccccc2)NC(=O)C(C#N)C12CCCC2 (stereo unspecified)	–	14.6 µM (active)
CN(C1CCS(=O)(=O)C1)S(=O)(=O)c1ccc2ccccc2c1 (stereo unspecified)	-7.48% (inactive)	–
S=C(NCc1ccc(Cl)cc1)NC12CC3CC(CC(C3)C1)C2	–	16.4 µM (active)
COc1ccc(CCN(C(=O)COc2ccccc2)c2nc(-c3ccccc3)cs2)cc1OC	–	5.8 µM (active)
CCNC(=O)C1(C)CCCN(Cc2noc(-c3ccccc3OC)n2)C1 (stereo unspecified)	-12.7% (inactive)	–
Cn1c(CCN2CCN(c3ccccn3)CC2)nc2cc(NS(=O)(=O)c3ccc(F)cc3)ccc21	-19.1% (inactive)	–
C=CCn1c(CCc2ccc(OC(C)C)cc2)n[nH]c1=S	-20.5% (inactive)	–
CCCCOc1ccc(CNC(=O)c2ccc3c(c2)N(C)C(=O)C2CCCCN32)cc1 (stereo unspecified)	11.8% (inactive)	–
CCn1c(CSc2ncccn2)nnc1SCC(=O)N1c2ccccc2CC1C (stereo unspecified)	–	11.6 µM (active)
COc1ccc(CC(=O)Nc2ccc(-c3nc4ccccc4s3)c(C)c2)cc1	11.6% (inactive)	–
CC1=C(C(=O)N2CCOCC2)CC(CC(=O)NCc2ccco2)C(=O)N1Cc1ccc(F)cc1 (stereo unspecified)	-14.3% (inactive)	–
COC(=O)c1ccc2nc(-c3ccc(Cl)cc3)c(Cc3cccc(F)c3)n2c1	13.5% (inactive)	–
CC1Cc2ccccc2N1C(=O)CSc1nc2ccccc2o1 (stereo unspecified)	–	14.6 µM (active)
CCn1c(SCC(=O)Nc2ccc(C)cc2)nc2nc3c(cc2c1=O)CCCC3	–	0.651 µM (active)
O=S(=O)(NCCc1csc(-c2ccccc2)n1)c1cccnc1	-8.15% (inactive)	–
COc1ccc([C@H]2C[C@@H](n3cc(COC(=O)c4ccccc4)nn3)[C@H](O)CN2C(=O)c2cccs2)cc1	9.34% (inactive)	–
COc1ccc(/C=C(\NC(=O)c2ccc(OC)c(OC)c2)C(=O)NCCc2c[nH]c3ccccc23)cc1	-26.9% (inactive)	–
Cc1ccc(C)c(NC(=O)CCC(=O)NNC(=O)c2cccs2)c1	24.8% (inactive)	–
Oc1ccc(-c2nc3ccccc3nc2-c2ccc(O)cc2O)c(O)c1	8.6% (inactive)	–

SMILES	activity change, negative = cytotoxicity	Potency
N#Cc1c(-c2ccccc2)nc(SCc2cccc(C(F)(F)F)c2)[nH]c1=O	2.26% (inactive)	–
C[N+](C)(C)CCNC(=O)c1c[nH]c2ccccc12	19% (inactive)	–
COC(=O)c1c(C)oc2ccc(N(C(=O)Oc3ccccc3)S(=O)(=O)c3ccccc3)cc12	–	2.91 µM (active)
CN[C@H]1C[C@H]2c3cc(Oc4ccccc4C)ccc3CCN2C(=O)[C@H]1[C@H](C)O	27.8% (inactive)	–
CS(=O)(=O)Nc1ccc(C(=O)N2CCCC2)cc1	-3.08% (inactive)	–
COc1ccc(/C=C/c2ccnc3ccccc23)cc1OC	-2.31% (inactive)	–
COc1ccc(-c2c(C)cc3oc(=O)cc(-c4ccccc4)c3c2C)cc1OC	0.0002% (inactive)	–
COc1ccc(N=Cc2c(O)[nH]c3ccccc23)cc1OC	–	6.51 µM (active)
O=C(Cn1nnc(-c2ccc(CN3CCOCC3)cc2)n1)NC1CCCCC1	–	23.1 µM (active)
COc1cccc(C(=O)NC2(C(F)(F)F)C(=O)Nc3c2c(=O)[nH]c(=O)n3-c2ccc(C)cc2)c1 (stereo unspecified)	-11.3% (inactive)	–
O=C(Nc1ncc2c(n1)-c1ccccc1OC2)c1ccc(Cl)cc1	-0.505% (inactive)	–
O=C(Nc1nc2ccccc2s1)c1ccc2c(c1)OCO2	-25.4% (inactive)	–
O=C(NCCC1CCCCN1S(=O)(=O)c1cccs1)C(=O)Nc1ccc(F)cc1F (stereo unspecified)	–	14.6 µM (active)
O=C(Cc1ccccc1)NCc1ccc(F)cc1	8.39% (inactive)	–
O=C(CSc1ccccc1)Nc1cc(Cl)ccc1Oc1ccccc1	–	18.4 µM (active)
CCN(CC)C(=O)CSc1nc2ccccc2o1	6.7% (inactive)	–
CC1CC(C)CN(c2oc(-c3ccc(OCc4ccc(Cl)cc4)cc3)nc2C#N)C1 (stereo unspecified)	0% (inactive)	–
COc1cc(C(=O)Nn2c(CC(C)C)nc3ccccc3c2=O)cc(OC)c1OC	-5.04% (inactive)	–
CC(C)(C)C(=O)Nc1ccc(-c2cn3cccnc3n2)cc1	1.27% (inactive)	–
COCC(=O)N(C)C[C@H]1Oc2cc(Br)ccc2S(=O)(=O)N([C@H](C)CO)C[C@H]1C	13.1% (inactive)	–
Cc1cccc(N2CCN(C(=O)c3cccc(S(=O)(=O)N4CCc5ccccc5C4)c3)CC2C)c1 (stereo unspecified)	–	2.59 µM (active)
CN1CC(c2ccccc2)C2(COc3ccccc3C2=O)C12C(=O)Nc1ccccc12 (stereo unspecified)	–	20.6 µM (active)

SMILES	activity change, negative = cytotoxicity	Potency
COCCn1c(CN(Cc2ccccc2)Cc2ccccc2)nc2c1c(=O)n(C)c(=O)n2C	-15.9% (inactive)	–
COc1cccc(C(NC(C)=O)c2nc(-c3cnc4ccccc4c3)cs2)c1 (stereo unspecified)	-6.5% (inactive)	–
COC(=O)c1ccc(CN2C(=O)C(Cc3ccccc3)ON=C2c2ncccc2C)o1 (stereo unspecified)	-9.92% (inactive)	–
Cc1ccc(NC(=O)Cn2nnc(C(=O)NCc3ccco3)c2N)c(C)c1	20.9% (inactive)	–
Oc1cccc(/C=N/Nc2ccc(Cl)nn2)c1O	-22.1% (inactive)	–
Cc1cccc(C(=O)NCCc2nc3ccccc3n2Cc2ccccc2Cl)c1	-0.81% (inactive)	–
C=CCn1c2ccccc2c2nnc(SC(CC)C(=O)Nc3nc(C)c(C(=O)OCC)s3)nc21 (stereo unspecified)	–	2.31 µM (active)
CCC1=Nc2cc(C(=O)NCCCN3CCOCC3)ccc2Sc2ccc(Br)cc21	17.4% (inactive)	–
O=C(CSc1nnc(-c2ccncc2)n1-c1ccccc1)Nc1ccc(Cl)c(Cl)c1	0.115% (inactive)	–
N#Cc1ccc(-c2nc3c(Cl)cc(C(F)(F)F)cn3c2Cc2ccccc2C(F)(F)F)cc1	-4.42% (inactive)	–
Cc1ccc(C(=O)N/C(=C/c2ccc(-c3cccc([N+](=O)[O-])c3)o2)C(=O)NCCCN(C)C)cc1	-1.53% (inactive)	–
COc1ccc(Cl)cc1NC(=O)COc1ccc2c(c1)OCO2	23.4% (inactive)	–
O=C1CCC[C@@H]2C[C@@]3(C[C@@H]4CCN1[C@H]24)Nc1ccccc1NC3=NCc1ccccc1	-4.8% (inactive)	–
COC(=O)c1c(C)[nH]c(C(=O)/C=C/c2ccc(Cl)cc2)c1C	–	14.6 µM (active)
CC(=O)N1CCN(Cc2cc(=O)oc3cc(C)ccc23)CC1	23.4% (inactive)	–
O=C(NNC(=O)c1ccc(Cl)nc1)c1ccc(Br)cc1	12.1% (inactive)	–
O=S(=O)(Nc1ccc2nc(N3CCOCC3)sc2c1)c1ccccc1	-27.7% (inactive)	–
COc1ccc(NC(=O)C2(C)Cc3c(-c4cccc(NC(C)=O)c4)ccnc3O2)cc1OC (stereo unspecified)	-7.13% (inactive)	–
